Drawing on publication PMC12136788, this text covers binding signal for 22 molecules.

First the molecules themselves.
T1: UNK ZnF1-3 (human, UniProt Q9C0B0 31-174)
T1 sequence: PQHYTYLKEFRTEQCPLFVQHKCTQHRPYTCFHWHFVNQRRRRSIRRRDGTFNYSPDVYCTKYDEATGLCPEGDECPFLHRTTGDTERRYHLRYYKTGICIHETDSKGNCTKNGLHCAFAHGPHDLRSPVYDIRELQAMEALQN

B1: chr17:56552419:56552420:-_ENSMUSG00000013236_ENSMUST00000086828|mus_mus|mus_mus_mus_hu_False|28_48 (ssRNA)
RNA: GGGAGUUCUACAGUCCGACGAUCAAAAAAUACACUAUUUAAAAAAAAUGAAAUGUCACGGGAUACAGUUACACUGAGAGUUUUAAAAAAAAAUAAGAUUCUGGUCCUUGCCAAAAGUCCCCAGGCUGCAGAGCGGGGAGGAGCCAACAGAGGAUUGAGCAUCA
B2: chr17:56552419:56552420:-_ENSMUSG00000013236_ENSMUST00000086828|mus_mus|mus_mus_mus_hu_False|28_98 (ssRNA)
RNA: B1 RNA with U38A, U39A, A88G, A92G, U93C, A94U, A95G
B3: chr17:56552419:56552420:-_ENSMUSG00000013236_ENSMUST00000086828|mus_mus|mus_mus_mus_hu_False|28_58 (ssRNA)
RNA: B1 RNA with G77C, G79C, U81A, A88G, A92G, U93C, A94U, A95G
B4: chr17:56552419:56552420:-_ENSMUSG00000013236_ENSMUST00000086828|mus_mus|mus_mus_mus_hu_False|28_78 (ssRNA)
RNA: GGGAGUUCUACAGUCCGACGAUCAAAAAAUACACUAUUUAAAAAAAAUGAAAUGUCAGAAAAAGAAGUUACACUGAGAGUUUUAAAAGAAAGCUGGAUUCUGGUCCUUGCCAAAAGUCCCCAGGCUGCAGAGCGGGGAGGAGCCAACAGAGGAUUGAGCAUCA
B5: chr7:149068622:149068623:-_ENSMUSG00000025139_ENSMUST00000001950|mus_hu|mus_mus_mus_hu_False|78_88 (ssRNA)
RNA: GGGAGUUCUACAGUCCGACGAUCGUGAGGCCUCUGAGUGUGGCUUGUGCUCUGCAGUGUCUGCAGUUUGUUAAUAUCACGGAACAUACCAUCUAGAACGUUCCAGUCCCGCCUGACACCUUCAUUCCCAAUGGAGAAGAAAUCCAACAGAGGAUUGAGCAUCA
B6: chr5:135101456:135101457:-_ENSMUSG00000040731_ENSMUST00000036125|mus_mus|motif|central (ssRNA)
RNA: GGGAGUUCUACAGUCCGACGAUCACCCAAGAGUGCACCGUCAUAAGUCAGAGCCUCCUUCAGGGAAUCCACCUCAUCAAAUUCGGCAUAGCAGAACCCUUUAAAUUUGUCUGUGUCUUUGUCUCUGACUAGCCGCACACUCCGCAACAGAGGAUUGAGCAUCA
B7: chrX:130830059:130830060:+_ENSMUSG00000033578_ENSMUST00000037687|mus_mus|FALSE|FALSE (ssRNA)
RNA: GGGAGUUCUACAGUCCGACGAUCGGGCCAUGAUAGUUAUGGUUCGUGGGGAUGCCAUGGGGUCACCAAGGCAGGUCCCAACUAAUCCCUCUGCUUUGCGCAGCCCGGCUGUCAAGGCGCAGGCAGUUAGCACAGGGAGAGCUACAACAGAGGAUUGAGCAUCA
B8: chr1:163117127:163117128:-_ENSG00000143248_ENST00000313961|hu_mus|FALSE|FALSE (ssRNA)
RNA: GGGAGUUCUACAGUCCGACGAUCUGCUACAAAGGAUGUAACUCAACUCACAGGGCAACUUUUGGAAGCCUGACCAGAUGACUACUUGAUUAGCUCCUUAUAAAAUUCAGAGCGCACAAAGCGGGGCAGAGAAUCCUUCUCCAUCAACAGAGGAUUGAGCAUCA
B9: 139258410_139258530_201_CDS_ENSG00000114115_ENST00000232219|human|control|control (ssRNA)
RNA: GGGAGUUCUACAGUCCGACGAUCGCGGGACGGCUGGAGACUGCCGGGACAGCGGCUGCCGGUGCUACGCGGGUGGUGGGCGGCCCGGAAAUGAGCGCCCUCCGGGGACAGGGGGCUCUGCGGGGCGGCGACAGCUGGAUUCCCCAACAGAGGAUUGAGCAUCA
B10: chr17:56552419:56552420:-_ENSMUSG00000013236_ENSMUST00000086828|mus_mus|FALSE|FALSE (ssRNA)
RNA: GGGAGUUCUACAGUCCGACGAUCUUUGUUUUUUUCUUAAAAAAAAAAAAGAAAAAAAGAAAAAGAAAAAAAAUAUACACUAUUAAAAAAAAAUAAGAAAAAAAAUGUUGCCAAAAGGCAGGCAGGGGAGUGCGGAAGCAGAGGCAACAGAGGAUUGAGCAUCA
B11: chr17:56552419:56552420:-_ENSMUSG00000013236_ENSMUST00000086828|mus_mus|motif|central (ssRNA)
RNA: B10 RNA with U80G, A81G
B12: chr17:56552419:56552420:-_ENSMUSG00000013236_ENSMUST00000086828|mus_mus|mus_mus_mus_hu_False|18_28 (ssRNA)
RNA: GGGAGUUCUACAGUCCGACGAUCAAAAAAUACACUAUUUAAAAAAAAUGAAAUGUCACGGGAUACAGUUACACUGAGAGUUUUAAAAGAAAGCUGGAUUCUGGUCCUUGCCAAAAGGCAGGCAGGGGCAGAGCGGGGAGGAGCCAACAGAGGAUUGAGCAUCA
B13: chr2:65539780:65539781:-_ENSG00000198369_ENST00000356388|hu_hu|motif|central (ssRNA)
RNA: GGGAGUUCUACAGUCCGACGAUCUUUGCAAAACAACAAGCAAAAUUUCUUACUUCACUAGUAUCCUAUUCUAAUAUUGCGGAAUUUUUAGAAGUGGUGGCAACACAAUUUAAAAAAUGUUCUACUUUAGGGGUAAUGGGGAGGCAACAGAGGAUUGAGCAUCA
B14: chr7:54825262:54825263:-_ENSG00000132432_ENST00000352861|hu_hu|hu_hu_hu_mus_False|48_98 (ssRNA)
RNA: GGGAGUUCUACAGUCCGACGAUCCUGCCGGCUGGGCACAAACUGCAGCAUUACCUGAUCCAUGUUUGUUGGAUGGCGGAUUGAGAGUGCCAGGGACCGUAGCUCAGGAGAGAACCGAGCCCAACGGAACCGGAAGCUGGCAACCAACAGAGGAUUGAGCAUCA
B15: chr3:95023916:95023917:-_ENSMUSG00000053192_ENSMUST00000065482|mus_mus|motif|central (ssRNA)
RNA: GGGAGUUCUACAGUCCGACGAUCUAAAUAAAUAAAUAAAUAAAUAUAGAUAGAUAAAUAAGUACGUACAUACAUACAAACCGGCAAUUCAAUUGGCAGAUUCAUCAGCACCACCAGCACAAUAGAGGGAAGAGAACAAGAUUACAACAGAGGAUUGAGCAUCA
B16: chr3:148802587:148802588:-_ENSG00000071794_ENST00000310053|hu_mus|hu_hu_hu_mus_False|28_38 (ssRNA)
RNA: GGGAGUUCUACAGUCCGACGAUCUCCAACAACUUGUCCUCUCAUAGUUCCAAAUAAAACCAAAUCUUGCUCUUCAUCACUCGUUAGGAAGUCAUCUGGAGGGAUAACAUCUUGGAAUUCAAAAUGUGGCAAGAAAGUUGAGUACAACAGAGGAUUGAGCAUCA
B17: chr17:64801638:64801639:+_ENSG00000154229_ENST00000413366|hu_mus|hu_hu_hu_mus_False|78_78 (ssRNA)
RNA: GGGAGUUCUACAGUCCGACGAUCUAUAUAUAUAUAUACAUAUGUACACAUAUAUAGUAAGAGCCUAGUUAAACGUGUAAAGUAGCCAUUCAUUUUUAAAAUUACAUCUACAUUAAAAAAUUAAUAUAUCUGAUAGAGUGCCAGCAACAGAGGAUUGAGCAUCA
B18: chr3:95023916:95023917:-_ENSMUSG00000053192_ENSMUST00000065482|mus_mus|FALSE|FALSE (ssRNA)
RNA: B15 RNA with G82U, G83A
B19: chr1:34870196:34870197:-_ENSMUSG00000037503_ENSMUST00000047534|mus_hu|motif|central (ssRNA)
RNA: GGGAGUUCUACAGUCCGACGAUCAUCUGAGCUCAUCUCAUCAGAUUGCAUAAAAAAUUAAAAUAGUAUCAAUUGACACCGGACUGAACUGGCUCAGGAUGGAAAUUCCAUUCCUUGGCAUGGAUACGUAAGUUCAAUGCAGAGCAACAGAGGAUUGAGCAUCA
B20: 17587070_17598549_148_CDS_ENSMUSG00000015733_ENSMUST00000015877|mouse|control|control (ssRNA)
RNA: GGGAGUUCUACAGUCCGACGAUCGUGAAUGAUGAAUUUUGCUGCUAUACGAACCUUCUCCUCAUCGGACAACUGCUCCUCCAGAUCCGCCAUCUUCCUUCUGGCGACAGACCGUGGCGCUGGUGGCAGCAGCGGCCACCUGACCAACAGAGGAUUGAGCAUCA
B21: 33058320_33060047_1444_CDS_ENSG00000170266_ENST00000307363|human|control|control (ssRNA)
RNA: GGGAGUUCUACAGUCCGACGAUCUCCCUGGGGGAUCCCAUCCACAGCAACAUAUGCUCGAUCGUGGACUCCAUUGAGGGGUGAAGAGAGAGGUGCUGGGUUGCUGCAAUCUUGAGGAAGUGUUGUCCGGUACAGCACAAACCCCAACAGAGGAUUGAGCAUCA
B22: chr5:145543945:145543946:-_ENSG00000133706_ENST00000545646|hu_hu|hu_hu_hu_mus_True|18_98 (ssRNA)
RNA: GGGAGUUCUACAGUCCGACGAUCCUGAACGGCCAGUGGCGGGAAAUAAUCAAGCCAGUGCUCUGCUUCAGAAAACUUCACUAUGUCGUCAUCAGAGAGCCCAAGGGAUUUCAUAAUGCCCCACUGGUACUUAGAAGAUCCUGCCAACAGAGGAUUGAGCAUCA

Where a chain is given by its changes, count along the chain named. The full ranking holds about 24,000 sequences; the median of “enrichment r” is about 0.99, and the highest 2% start at about 3.7. The entries come from a sample that favours the highest values as a whole.

For this experiment, the target named is T1, UNK ZnF1-3. The experiment can be described thus: nsRBNS (natural sequence RNA bind-n-seq); RBNS binding buffer (assumed for nsRBNS): 25 mM Tris pH 7.5, 150 mM KCl, 3 mM MgCl2, 0.01% Triton X-100, 500 ug/ml BSA, 20 U/ml SUPERase-In, 4 C; UNK is unkempt and MSI1 is Musashi-1; names of the RNAs are library labels; protein concentration not given here; high values mean tight binding.
B1 returned a binding signal of 6.32 enrichment R.

As for B2, the binding signal was found to be 6.54 enrichment R.

B3 had a binding signal of 4.14 enrichment R.

B4 came in with a binding signal of 3.64 enrichment R.

B5 showed a binding signal of 0.733 enrichment R.

Regarding B6, the binding signal came out at 0.437 enrichment R.

On to B7, for which the binding signal was 0.967 enrichment R.

For the molecule B8, the binding signal came to 1.14 enrichment R.

B9: the binding signal was determined as 1.1 enrichment R.

With B10, the binding signal is 19.2 enrichment R.

Consider B11, for which the binding signal was found to be 15.8 enrichment R.

Consider B12, for which the binding signal came to 3.67 enrichment R.

Regarding B13, the binding signal was found to be 3.44 enrichment R.

For the molecule B14, the binding signal worked out at 1.44 enrichment R.

The molecule B15 came in with a binding signal of 19.9 enrichment R.

Turning to B16, the binding signal was 1.19 enrichment R.

In turn, B17 had a binding signal of 1.53 enrichment R.

B18 had a binding signal of 7.35 enrichment R.

Consider B19, for which the binding signal is 1.43 enrichment R.

For B20, the binding signal worked out at 0.822 enrichment R.

Molecule B21 displayed a binding signal of 0.932 enrichment R.

Regarding B22, the binding signal came out at 0.932 enrichment R.
